Results published in PubChem BioAssay.
Inconclusive results are not listed. Active and inactive are the calls of the source.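 Rule for the calls, unless noted: active = response below a set limit, under 55% cells CD8-positive and vesicle-bound, and CD8 cells' 90th-percentile brightness under 279; inactive = the rest.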

Columns and labels:
[1] = rapamycin-like changes in RPL19A-GFP expression – cell-based, S. cerevisiae, multiplex flow cytometry, primary screen (AID 1862; in the data active = percent of DMSO control GFP below about 86%;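 note: lower values mimic rapamycin by blocking the RPL19A rise seen in DMSO cells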); settings: S. cerevisiae RPL19A-GFP strain, flow cytometry fluorescence, 3 h; at 10 µM; stronger effect = lower value
[2] = TOR pathway GLN3 branch reporter MEP2-GFP changes – S. cerevisiae, multiplex flow cytometry, primary screen (AID 1867;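 active = GFP response, as percent of the DMSO control, above the screen-wide mean plus 3 SD, about 139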;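 note: median GFP channel fluorescence of barcode-gated MEP2-GFP cells measured by flow cytometry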); settings: S. cerevisiae MEP2-GFP strain, 3 h, at 10 µM, stronger effect = higher value, 100% means same as DMSO wells
[3] = TOR pathway RTG branch CIT2 reporter changes – S. cerevisiae, GFP fusion, multiplex flow cytometry, primary screen (AID 1870;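 active = percent response above a set limit, the screen-wide mean plus 3 SD, cut at about 130% in these data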;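 note: barcoded CIT2-GFP strain pooled with four other GFP strains with rapamycin as positive control; median GFP fluorescence per well over plate mean of DMSO wells so 100% = DMSO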); settings: S. cerevisiae CIT2-GFP expression, 3 h, at 10 µM, stronger effect = higher value
[4] = TOR pathway LAP4-GFP level changes – S. cerevisiae, multiplex flow cytometry, primary screen (AID 1873;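 active = GFP signal, as percent of the solvent control, above the screen mean plus 3 SD, about 149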); settings: S. cerevisiae LAP4-GFP expression, 3 h, at 10 µM, stronger effect = higher value
[5] = yeast AGP1-GFP level changes, GLN3 branch – cell-based, multiplex flow cytometry, S. cerevisiae, primary screen (AID 1887;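 active = GFP signal above the screen-wide mean plus 3 SD, that is over about 124.5% of the solvent control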;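 note: AGP1-GFP fusion strain of S. cerevisiae within a five-strain barcoded multiplex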); settings: 3 h, at 10 µM, stronger effect = higher value
[6] = reduced mouse 2C T cell binding to pMHC/ICAM-1 vesicles – MLPCN validation set, flow cytometry, LFA-1/ICAM-1 modulator project, pilot screen (AID 2523); settings: 2C mouse CD8+ T cells, at 7 µM, stronger effect = lower value; double positive events: measured here: CD8+/vesicle+ event percentage;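 for vesicle binding response: mean PE anti-B7-1 fluorescence of CD8+ cells relative to row control; 100% = QL9-loaded vesicles with DMSO vehicle in the same plate row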
[7] = biological target: Integrin beta-1 (Homo sapiens) + Integrin alpha-4 (Homo sapiens) (UniProt P13612+P05556); assay: alpha4beta1 integrin LIBS antibody binding reduction – U937 cells, HUTS-21 mAb, flow cytometry, validation set, VLA-4 allosteric modulator project, pilot screen (AID 2674;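 active = inhibition above 50%, about 3 SD of the validation set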;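 note: antibody binding induced by the VLA-4 ligand LDV present at three times its Kd; 0% = LDV ligand with antibody and no compound and 100% = antibody without LDV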); settings: HUTS-21 LIBS mAb binding, at 6.7 µM, stronger effect = higher value, binding induced by LDV ligand
[8] = calorie-restriction mimetic ROS inhibitors, yeast – validation compound set, pilot screen (AID 2706;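 active = superoxide response below 65% of plate, a cut near 3 SD across the whole screen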;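 note: yeast exposed to compound for one week at 30 degrees C before staining; 100% = mean of all compound wells on the same plate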); settings: S. cerevisiae aging, superoxide DHE fluorescence; at 10 µM; stronger effect = lower value
[9] = biological target: Beta-adrenergic receptor kinase 1 (Homo sapiens) (UniProt P25098); assay: GRK2 binders displacing RNA aptamer, biochemical, validation, human GRK2, bead flow cytometry (AID 488806;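 active = aptamer binding inhibition above 30%, about 3 SD of noise from non-fluorescent compounds; inactive = inhibition at or below 30%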); settings: bead-bound GRK2, FAM-aptamer displacement, at 10 µM, stronger effect = higher value
[10] = biological target: Beta-2 adrenergic receptor (Homo sapiens) (UniProt P07550); assay: agonist-induced loss of surface beta2AR – cell-based, FAP fluorogen, flow cytometry, validation set, pilot screen (AID 504459;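 active = percent response above 42, roughly 3 SD of non-fluorescent test compounds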;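 note: agonist-driven loss of surface beta2AR via internalization measured by FAP dye flow cytometry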); settings: Am2.2-beta2AR cells, at 10 µM, stronger effect = higher value
[11] = biological target: AP-2 complex subunit beta (Homo sapiens) (UniProt P63010); assay: beta-arrestin/AP2 interaction blockers – biochemical, validation set, GST-AP2 beads, flow cytometry, pilot screen (AID 504541;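 active = inhibition above 54%, about 3 SD of non-fluorescent compounds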;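 note: AP2 carries R879A mutation and is captured from E. coli lysate; bead-bound FITC arrestin peptide fluorescence measuring arrestin peptide binding to AP2; 0% = DMSO wells and 100% = excess unlabeled arrestin peptide control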); settings: FITC arrestin peptide, at 10 µM, stronger effect = higher value, AP2 beta2 appendage fragment, R879A mutant
[12] = cytosolic pH regulators acting via V-ATPase – S. cerevisiae, pHLuorin, HTS validation (AID 504600; in the data active = response above about 15%;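 note: plate controls were DMSO for no effect and reference compound for full effect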); settings: V-ATPase proton transport, at 10 µM, stronger effect = higher value
[13] = test system: anti-desmoglein-3 scFv antibody binding to human DSG3; assay: blockers of pathogenic pemphigus antibody–desmoglein-3 binding – biochemical, validation compound set, bead-based, flow cytometry, pilot screen (AID 588368;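 active = binding below the plate cutoff, the plate median minus 3 SD, with a reading above zero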;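 note: signal is the median channel fluorescence of bead-bound GFP antibody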); settings: Protein G beads, DSG3-Fc, scFv-GFP binding, at 10 µM, stronger effect = lower value
[14] = Nile Red efflux blockade in pump-expressing yeast – validation compound set, multiplex, phenotypic, pilot screen (AID 588506;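 active = efflux inhibition above 0.42, the validation set average plus 4 SD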;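 note: Nile Red retained in cells so higher fluorescence means more efflux inhibition; 0 = negative control wells and 1 = enniatin B 25 µM full block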); settings: S. cerevisiae pump-expressing triplex, Nile Red efflux flow cytometry; at 10 µM; stronger effect = higher value; the pumps come from Candida albicans
[15] = biological target: ATP-binding cassette sub-family B member 6 (Homo sapiens) (UniProt Q9NP58); assay: blockers of ABCB6-driven porphyrin uptake – K562-ABCB6 cells, flow cytometry, validation set, pilot screen (AID 588550;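 active = inhibition above the screen-wide mean plus 3 SD, about 51%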;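 note: 0% = DMSO wells and 100% = benzethonium chloride 70 µM positive control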); settings: K562-ABCB6 porphyrin accumulation, 1 h, at 10 µM, stronger effect = higher value
[16] = AML differentiation inducers, ER-HoxA9 marrow cells – cell-based, GFP/MAC1 double positive, flow cytometry, validation set, primary screen (AID 588685;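 active = differentiation response of at least 50%, scaled between solvent and reference control, from cells with both markers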;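 note: compound exposure lasts four days before antibody staining and flow analysis; 0% = DMSO wells and 100% = 5 µM fulvestrant positive control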); settings: stronger effect = higher value, normalized: vehicle 0, fulvestrant 100

Sequence of Integrin beta-1 (Homo sapiens) + Integrin alpha-4 (Homo sapiens) (P05556 whole entry, looked up): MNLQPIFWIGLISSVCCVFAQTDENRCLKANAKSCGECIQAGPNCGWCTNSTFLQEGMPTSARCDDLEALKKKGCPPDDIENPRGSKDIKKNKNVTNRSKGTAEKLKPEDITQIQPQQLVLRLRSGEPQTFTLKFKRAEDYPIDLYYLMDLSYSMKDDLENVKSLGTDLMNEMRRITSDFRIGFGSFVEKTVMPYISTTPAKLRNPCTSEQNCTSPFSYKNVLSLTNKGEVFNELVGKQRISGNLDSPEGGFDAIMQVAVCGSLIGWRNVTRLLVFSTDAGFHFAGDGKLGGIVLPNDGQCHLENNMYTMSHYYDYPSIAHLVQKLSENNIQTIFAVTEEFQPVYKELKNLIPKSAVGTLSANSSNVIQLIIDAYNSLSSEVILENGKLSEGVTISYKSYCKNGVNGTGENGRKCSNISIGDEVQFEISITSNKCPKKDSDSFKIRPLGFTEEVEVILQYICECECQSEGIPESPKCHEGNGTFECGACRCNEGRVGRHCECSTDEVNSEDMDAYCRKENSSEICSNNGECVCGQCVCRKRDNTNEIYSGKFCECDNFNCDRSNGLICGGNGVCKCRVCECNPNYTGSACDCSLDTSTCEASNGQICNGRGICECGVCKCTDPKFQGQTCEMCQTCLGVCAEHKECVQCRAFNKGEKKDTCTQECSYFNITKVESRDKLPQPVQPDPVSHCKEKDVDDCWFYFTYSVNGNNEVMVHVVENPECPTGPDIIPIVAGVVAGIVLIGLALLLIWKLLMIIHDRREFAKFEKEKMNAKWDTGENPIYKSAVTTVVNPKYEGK
Sequence of Integrin beta-1 (Homo sapiens) + Integrin alpha-4 (Homo sapiens) (P13612 whole entry, looked up): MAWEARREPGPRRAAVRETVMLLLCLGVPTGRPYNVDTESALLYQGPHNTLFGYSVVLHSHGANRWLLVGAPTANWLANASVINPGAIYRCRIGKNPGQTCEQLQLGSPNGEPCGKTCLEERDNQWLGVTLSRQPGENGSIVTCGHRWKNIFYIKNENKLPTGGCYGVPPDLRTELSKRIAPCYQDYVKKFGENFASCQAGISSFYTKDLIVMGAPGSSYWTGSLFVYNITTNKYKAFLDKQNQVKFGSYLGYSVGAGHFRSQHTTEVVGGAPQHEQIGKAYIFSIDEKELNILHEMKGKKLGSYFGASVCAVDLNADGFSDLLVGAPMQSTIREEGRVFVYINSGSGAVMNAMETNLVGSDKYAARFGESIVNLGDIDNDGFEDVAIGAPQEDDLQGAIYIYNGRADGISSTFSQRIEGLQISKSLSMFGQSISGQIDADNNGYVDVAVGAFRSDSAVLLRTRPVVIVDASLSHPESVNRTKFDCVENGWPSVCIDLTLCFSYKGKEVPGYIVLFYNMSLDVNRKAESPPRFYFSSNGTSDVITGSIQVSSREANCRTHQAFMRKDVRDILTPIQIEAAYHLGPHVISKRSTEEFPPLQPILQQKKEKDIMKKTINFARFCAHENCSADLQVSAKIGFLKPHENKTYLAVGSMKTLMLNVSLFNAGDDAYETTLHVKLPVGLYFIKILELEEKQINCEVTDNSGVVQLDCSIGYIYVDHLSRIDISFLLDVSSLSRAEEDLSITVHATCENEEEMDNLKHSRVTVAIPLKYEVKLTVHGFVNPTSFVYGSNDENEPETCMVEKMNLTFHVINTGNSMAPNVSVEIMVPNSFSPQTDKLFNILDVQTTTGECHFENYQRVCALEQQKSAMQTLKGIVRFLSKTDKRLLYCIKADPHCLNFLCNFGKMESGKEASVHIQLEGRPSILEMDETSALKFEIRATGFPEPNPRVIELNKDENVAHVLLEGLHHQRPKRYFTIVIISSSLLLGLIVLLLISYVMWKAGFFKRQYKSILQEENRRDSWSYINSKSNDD
Sequence of Beta-adrenergic receptor kinase 1 (Homo sapiens) (P25098 whole entry, looked up): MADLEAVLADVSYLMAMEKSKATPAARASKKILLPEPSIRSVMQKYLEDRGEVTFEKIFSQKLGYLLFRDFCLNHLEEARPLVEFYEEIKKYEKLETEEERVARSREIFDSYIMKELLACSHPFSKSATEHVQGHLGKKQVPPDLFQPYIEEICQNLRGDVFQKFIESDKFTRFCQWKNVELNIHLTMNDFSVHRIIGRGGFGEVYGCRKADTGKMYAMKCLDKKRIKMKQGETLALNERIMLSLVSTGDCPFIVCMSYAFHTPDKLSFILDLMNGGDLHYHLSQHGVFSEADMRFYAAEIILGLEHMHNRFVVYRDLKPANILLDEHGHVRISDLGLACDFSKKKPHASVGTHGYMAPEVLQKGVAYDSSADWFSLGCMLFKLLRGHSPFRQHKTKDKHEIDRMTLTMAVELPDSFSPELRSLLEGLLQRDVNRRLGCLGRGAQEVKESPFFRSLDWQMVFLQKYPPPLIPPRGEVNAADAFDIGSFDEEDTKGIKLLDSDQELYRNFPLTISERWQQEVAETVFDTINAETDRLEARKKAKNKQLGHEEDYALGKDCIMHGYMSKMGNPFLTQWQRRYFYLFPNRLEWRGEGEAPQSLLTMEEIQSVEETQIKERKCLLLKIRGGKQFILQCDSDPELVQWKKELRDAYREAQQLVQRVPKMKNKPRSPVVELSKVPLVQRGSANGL
Sequence of Beta-2 adrenergic receptor (Homo sapiens) (P07550 whole entry, looked up): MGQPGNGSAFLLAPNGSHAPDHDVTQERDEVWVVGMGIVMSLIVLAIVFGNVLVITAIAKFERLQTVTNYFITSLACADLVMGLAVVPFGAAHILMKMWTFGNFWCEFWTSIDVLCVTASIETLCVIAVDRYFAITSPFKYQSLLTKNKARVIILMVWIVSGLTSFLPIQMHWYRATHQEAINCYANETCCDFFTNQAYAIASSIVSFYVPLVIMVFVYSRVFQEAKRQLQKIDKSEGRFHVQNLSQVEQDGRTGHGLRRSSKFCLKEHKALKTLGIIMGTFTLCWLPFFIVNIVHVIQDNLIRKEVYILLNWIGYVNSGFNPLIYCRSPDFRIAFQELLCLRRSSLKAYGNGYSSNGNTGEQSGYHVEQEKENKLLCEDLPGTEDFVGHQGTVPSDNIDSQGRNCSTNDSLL
Sequence of ATP-binding cassette sub-family B member 6 (Homo sapiens) (Q9NP58 whole entry, looked up): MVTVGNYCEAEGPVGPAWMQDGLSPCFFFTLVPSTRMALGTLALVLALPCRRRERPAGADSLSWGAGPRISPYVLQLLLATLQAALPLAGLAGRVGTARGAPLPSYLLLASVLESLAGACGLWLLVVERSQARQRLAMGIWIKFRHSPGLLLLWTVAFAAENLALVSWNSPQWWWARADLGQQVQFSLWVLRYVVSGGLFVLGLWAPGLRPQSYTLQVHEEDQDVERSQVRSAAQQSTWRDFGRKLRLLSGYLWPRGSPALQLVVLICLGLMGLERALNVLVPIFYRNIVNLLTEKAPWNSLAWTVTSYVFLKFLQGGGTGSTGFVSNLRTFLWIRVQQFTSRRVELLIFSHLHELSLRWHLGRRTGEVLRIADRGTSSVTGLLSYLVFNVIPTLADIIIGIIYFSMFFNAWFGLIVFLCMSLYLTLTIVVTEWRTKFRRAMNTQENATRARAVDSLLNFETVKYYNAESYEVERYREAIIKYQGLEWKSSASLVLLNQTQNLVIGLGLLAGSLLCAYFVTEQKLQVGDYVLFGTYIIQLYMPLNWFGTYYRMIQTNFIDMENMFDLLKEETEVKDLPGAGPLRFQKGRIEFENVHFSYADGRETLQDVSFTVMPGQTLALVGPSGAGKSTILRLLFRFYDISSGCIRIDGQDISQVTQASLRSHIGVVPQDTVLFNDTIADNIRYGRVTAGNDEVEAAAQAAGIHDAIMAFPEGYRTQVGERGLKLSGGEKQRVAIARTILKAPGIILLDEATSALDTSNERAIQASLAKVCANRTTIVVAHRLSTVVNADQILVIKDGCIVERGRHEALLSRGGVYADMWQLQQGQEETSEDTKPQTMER
Sequence of AP-2 complex subunit beta (Homo sapiens) (P63010 whole entry, looked up, the tested form may be a part, one chain of several): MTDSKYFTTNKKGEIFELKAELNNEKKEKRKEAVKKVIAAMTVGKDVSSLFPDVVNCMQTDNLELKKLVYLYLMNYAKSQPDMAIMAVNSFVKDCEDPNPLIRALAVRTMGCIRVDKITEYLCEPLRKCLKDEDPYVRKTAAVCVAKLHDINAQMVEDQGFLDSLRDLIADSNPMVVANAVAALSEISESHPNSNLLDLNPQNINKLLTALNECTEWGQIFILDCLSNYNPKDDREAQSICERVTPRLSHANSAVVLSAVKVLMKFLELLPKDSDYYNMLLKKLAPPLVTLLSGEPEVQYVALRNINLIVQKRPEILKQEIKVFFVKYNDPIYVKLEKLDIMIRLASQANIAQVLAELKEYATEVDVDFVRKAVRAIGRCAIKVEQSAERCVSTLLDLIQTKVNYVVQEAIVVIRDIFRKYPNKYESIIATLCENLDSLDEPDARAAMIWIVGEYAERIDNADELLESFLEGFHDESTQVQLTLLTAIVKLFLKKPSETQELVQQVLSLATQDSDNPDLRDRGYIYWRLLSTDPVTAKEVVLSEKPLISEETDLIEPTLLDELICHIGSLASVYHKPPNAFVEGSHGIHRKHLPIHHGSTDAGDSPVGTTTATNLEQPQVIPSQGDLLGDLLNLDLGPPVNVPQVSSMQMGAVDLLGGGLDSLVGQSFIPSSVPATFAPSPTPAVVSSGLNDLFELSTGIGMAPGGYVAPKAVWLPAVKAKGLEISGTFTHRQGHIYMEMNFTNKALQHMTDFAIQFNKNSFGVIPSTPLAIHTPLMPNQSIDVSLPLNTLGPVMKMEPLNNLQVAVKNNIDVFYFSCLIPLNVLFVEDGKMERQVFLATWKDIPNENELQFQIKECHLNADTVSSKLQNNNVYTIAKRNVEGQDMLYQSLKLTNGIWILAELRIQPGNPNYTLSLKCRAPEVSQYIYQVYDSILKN

CN(C)CCC=C1c2ccccc2CCc2ccccc21
60.1%: double positive events [6]
inactive: percent of DMSO control GFP [1] 93.9% | GFP response vs DMSO [2] 105% | percent response of DMSO control [3] 93.9% | GFP response vs DMSO [4] 113% | GFP response, % of DMSO [5] 95.4% | vesicle binding response [6] 227% | inhibition [7] 6.4% | superoxide response (% of plate) [8] 101% | aptamer binding inhibition [9] 2% | response [10] -0.14% | inhibition [11] -8.77% | response [12] 6.98% | binding (% of control) [13] 101% | efflux inhibition (fraction of control) [14] -0.17 | inhibition [15] 6% | differentiation response [16] -24.8%

COc1ccc(CCNc2ncnc3c2[nH]c2cc(OC)c(OC)cc23)cc1OC
inactive: percent of DMSO control GFP [1] 97.2% | GFP response vs DMSO [2] 126% | percent response of DMSO control [3] 111% | GFP response vs DMSO [4] 82.5% | GFP response, % of DMSO [5] 98.7% | vesicle binding response [6] 178% | inhibition [7] 0.64% | superoxide response (% of plate) [8] 97.5% | aptamer binding inhibition [9] 2% | response [10] 19.8% | inhibition [11] -1.78% | response [12] 3.11% | binding (% of control) [13] 101% | efflux inhibition (fraction of control) [14] -0.06 | inhibition [15] 10% | differentiation response [16] -0.82%
64%: double positive events [6]

O=c1c2ccccc2nc2n1CCCN2
active: vesicle binding response [6] 72.9%
50.4%: double positive events [6]
inactive: percent of DMSO control GFP [1] 103% | GFP response vs DMSO [2] 97.4% | percent response of DMSO control [3] 111% | GFP response vs DMSO [4] 98.2% | GFP response, % of DMSO [5] 103% | inhibition [7] -7.25% | superoxide response (% of plate) [8] 102% | aptamer binding inhibition [9] -1% | response [10] -10.8% | inhibition [11] -9.42% | response [12] -1.39% | binding (% of control) [13] 102% | efflux inhibition (fraction of control) [14] -0.1 | inhibition [15] 2% | differentiation response [16] -16.8%

O=C(CN1C(=O)C2CCc3[nH]c4ccccc4c3C2C1=O)N1CCCC1 (stereo not drawn)
active: vesicle binding response [6] 72.2%
inactive: percent of DMSO control GFP [1] 89.1% | GFP response vs DMSO [2] 121% | percent response of DMSO control [3] 106% | GFP response vs DMSO [4] 78.1% | GFP response, % of DMSO [5] 87.3% | inhibition [7] 22.9% | superoxide response (% of plate) [8] 95.1% | aptamer binding inhibition [9] 3% | response [10] -15.3% | inhibition [11] -3.8% | response [12] -4.07% | binding (% of control) [13] 103% | efflux inhibition (fraction of control) [14] 0.09 | inhibition [15] 9% | differentiation response [16] 4.91%
48%: double positive events [6]

C[C@]12CC[C@@H]3c4ccc(O)cc4[C@@H](O)C[C@H]3[C@@H]1CC[C@@H]2O
inactive: percent of DMSO control GFP [1] 103% | GFP response vs DMSO [2] 101% | percent response of DMSO control [3] 108% | GFP response vs DMSO [4] 98% | GFP response, % of DMSO [5] 104% | vesicle binding response [6] 53.4% | inhibition [7] 5.61% | superoxide response (% of plate) [8] 106% | aptamer binding inhibition [9] 26% | response [10] -0.21% | inhibition [11] -3.62% | response [12] -0.11% | binding (% of control) [13] 102% | efflux inhibition (fraction of control) [14] -0.29 | inhibition [15] 11% | differentiation response [16] -3.11%
59.1%: double positive events [6]

COc1cc(CC(=O)NCCc2ccc(S(N)(=O)=O)cc2)cc(OC)c1OC
66.9%: double positive events [6]
inactive: percent of DMSO control GFP [1] 104% | GFP response vs DMSO [2] 103% | percent response of DMSO control [3] 102% | GFP response vs DMSO [4] 114% | GFP response, % of DMSO [5] 111% | vesicle binding response [6] 177% | inhibition [7] 1.44% | superoxide response (% of plate) [8] 95.2% | aptamer binding inhibition [9] -4% | response [10] -8.65% | inhibition [11] -9.64% | response [12] 0.1% | binding (% of control) [13] 114% | efflux inhibition (fraction of control) [14] -0.04 | inhibition [15] 4% | differentiation response [16] 0.92%

COc1ccc(CNCCC2(C(C)C)CCOC(C)(C)C2)cc1 (stereo not drawn)
inactive: percent of DMSO control GFP [1] 99.2% | GFP response vs DMSO [2] 107% | percent response of DMSO control [3] 101% | GFP response vs DMSO [4] 88.7% | GFP response, % of DMSO [5] 97.2% | vesicle binding response [6] 52.5% | inhibition [7] -7.72% | superoxide response (% of plate) [8] 106% | aptamer binding inhibition [9] 3% | response [10] -6.71% | inhibition [11] -2.2% | response [12] 2.72% | binding (% of control) [13] 97.2% | efflux inhibition (fraction of control) [14] -0.1 | inhibition [15] -1% | differentiation response [16] 0.24%
55.9%: double positive events [6]

COC(=O)c1ccc(NC(=O)C23CCC(C)(C(=O)O2)C3(C)C)cc1 (stereo not drawn)
inactive: percent of DMSO control GFP [1] 95.2% | GFP response vs DMSO [2] 104% | percent response of DMSO control [3] 102% | GFP response vs DMSO [4] 115% | GFP response, % of DMSO [5] 106% | vesicle binding response [6] 195% | inhibition [7] -2.82% | superoxide response (% of plate) [8] 99.7% | aptamer binding inhibition [9] 2% | response [10] -24.2% | inhibition [11] 1.74% | response [12] -1.33% | binding (% of control) [13] 110% | efflux inhibition (fraction of control) [14] -0.04 | inhibition [15] 6% | differentiation response [16] -4.99%
64.8%: double positive events [6]

CC(=O)[C@H]1[C@H](C#N)C[C@H]2[C@@H]3CC=C4C[C@@H](O)CC[C@]4(C)[C@H]3CC[C@@]21C
inactive: percent of DMSO control GFP [1] 92% | GFP response vs DMSO [2] 125% | percent response of DMSO control [3] 104% | GFP response vs DMSO [4] 85.8% | GFP response, % of DMSO [5] 88% | vesicle binding response [6] 112% | inhibition [7] 19.1% | superoxide response (% of plate) [8] 104% | aptamer binding inhibition [9] 11% | response [10] 2.41% | inhibition [11] -10% | response [12] 0% | binding (% of control) [13] 103% | efflux inhibition (fraction of control) [14] -0.28 | inhibition [15] 6% | differentiation response [16] -3.28%
62.5%: double positive events [6]
